# “And” between values parts separate entries of the source, which are not always exact repeats. Equal entries are not always repeated. Where two headings read alike, the source gives them in different places.
# What was measured:
# [1] = test system: KIT; conditions: concentration: 1 μM, replicates: in singlicate; n = 1
# [2] = test system: LATS1; conditions: concentration: 1 μM, replicates: in singlicate; n = 1
# [3] = test system: LATS2; conditions: n = 1
# [4] = test system: LCK; conditions: n = 1
# [5] = test system: LIMK1; conditions: n = 1
# [6] = test system: LIMK2; conditions: n = 1
# [7] = test system: T1, LKB1; conditions: concentration: 1 μM, replicates: in singlicate; n = 1
# T1 construct: gene STK11
# [8] = test system: T2, LOK; conditions: concentration: 1 μM, replicates: in singlicate; n = 1
# T2 construct: gene STK10
# [9] = test system: LRRK2; conditions: concentration: 1 μM, replicates: in singlicate; n = 1
# [10] = test system: LTK; conditions: n = 1
# [11] = test system: LYN; conditions: concentration: 1 μM, replicates: in singlicate; n = 1
# [12] = test system: T3, LZK; conditions: concentration: 1 μM, replicates: in singlicate; n = 1
# T3 construct: gene MAP3K13
# [13] = test system: MAK; conditions: n = 1
# [14] = test system: MAP3K15; conditions: n = 1
# [15] = test system: MAP3K1; conditions: n = 1
# [16] = test system: MAP3K2; conditions: n = 1
# [17] = test system: MAP3K3; conditions: concentration: 1 μM, replicates: in singlicate; n = 1
# [18] = test system: MAP3K4; conditions: n = 1
# [19] = test system: MAP4K2; conditions: concentration: 1 μM, replicates: in singlicate; n = 1
# [20] = test system: MAP4K3; conditions: n = 1
# [21] = concentration: 1 μM,replicates: in singlicate, 1 µM
# [22] = concentration: 1 μM, replicates: in singlicate
# 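Also: KINOMEscan kinase panel screen.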
smiles,measurement,setting,value
CSc1nn2c(=O)cc(N3CCOCC3)nc2n1Cc1cccc(C(F)(F)F)c1C [GSK2363608],%Inh,[1],4%
same,%Inh,[2],0%
same,%Inh,[3]; [21],13% and 0%
same,%Inh,[4]; [21],29% and 2%
same,%Inh,[5]; [21],6% and 17%
same,%Inh,[6]; [21],20% and 0%
same,%Inh,[7],0%
same,%Inh,[8],0%
same,%Inh,[9],0%
same,%Inh,[10]; [21],17% and 0%
same,%Inh,[11],0%
same,%Inh,[12],0%
same,%Inh,[13]; [21],24% and 15%
same,%Inh,[14]; [21],5% and 0%
same,%Inh,[15]; [21],12% and 6%
same,%Inh,[16]; [21],10% and 13%
same,%Inh,[17],0%
same,%Inh,[18]; [21],18% and 30%
same,%Inh,[19],0%
same,%Inh,[20]; [21],0% and 10%
Cc1csc(-c2nc(Nc3ccncc3)c3ccccc3n2)n1 [GW869640],%Inh,[1],12%
same,%Inh,[2],19%
same,%Inh,[3]; [22],20%
same,%Inh,[4]; [22],2%
same,%Inh,[5]; [22],15%
same,%Inh,[6]; [22],2%
same,%Inh,[7],43%
same,%Inh,[8],40%
same,%Inh,[9],31%
same,%Inh,[10]; [22],18%
same,%Inh,[11],0%
same,%Inh,[12],20%
same,%Inh,[13]; [22],2%
same,%Inh,[14]; [22],35%
same,%Inh,[15]; [22],35%
same,%Inh,[16]; [22],38%
same,%Inh,[17],1%
same,%Inh,[18]; [22],2%
same,%Inh,[19],34%
same,%Inh,[20]; [22],0%
Cc1nnc(-c2ccc3occ(-c4ccc(S(C)=O)cc4)c3c2)[nH]1 (stereo not shown),%Inh,[1],20%
same,%Inh,[2],19%
same,%Inh,[3]; [22],0%
same,%Inh,[4]; [22],46%
same,%Inh,[5]; [22],0%
same,%Inh,[6]; [22],0%
same,%Inh,[7],23%
same,%Inh,[8],98.7%
same,%Inh,[9],0%
same,%Inh,[10]; [22],0%
same,%Inh,[11],18%
same,%Inh,[12],0%
same,%Inh,[13]; [22],0%
same,%Inh,[14]; [22],10%
same,%Inh,[15]; [22],24%
same,%Inh,[16]; [22],1%
same,%Inh,[17],0%
same,%Inh,[18]; [22],2%
same,%Inh,[19],0%
same,%Inh,[20]; [22],11%
COc1cc2nccc(Nc3ccc(NC(=O)c4ccc(C)cc4)c(O)c3)c2cc1OC.Cl [GW440132],%Inh,[1],38%
same,%Inh,[2],0%
same,%Inh,[3]; [22],0%
same,%Inh,[4]; [22],83%
same,%Inh,[5]; [22],4%
same,%Inh,[6]; [22],1%
same,%Inh,[7],2%
same,%Inh,[8],0%
same,%Inh,[9],28%
same,%Inh,[10]; [22],0%
same,%Inh,[11],28%
same,%Inh,[12],0%
same,%Inh,[13]; [22],13%
same,%Inh,[14]; [22],13%
same,%Inh,[15]; [22],10%
same,%Inh,[16]; [22],9%
same,%Inh,[17],0%
same,%Inh,[18]; [22],2%
same,%Inh,[19],0%
same,%Inh,[20]; [22],8%
COc1ccc(Nc2nccc(NCCNC(=O)Nc3ccccc3F)n2)cc1 [GSK1379901],%Inh,[1],57%
same,%Inh,[2],44%
same,%Inh,[3]; [22],0%
same,%Inh,[4]; [22],20%
same,%Inh,[5]; [22],4%
same,%Inh,[6]; [22],3%
same,%Inh,[7],0%
same,%Inh,[8],0%
same,%Inh,[9],0%
same,%Inh,[10]; [22],0%
same,%Inh,[11],0%
same,%Inh,[12],7%
same,%Inh,[13]; [22],19%
same,%Inh,[14]; [22],0%
same,%Inh,[15]; [22],1%
same,%Inh,[16]; [22],5%
same,%Inh,[17],0%
same,%Inh,[18]; [22],52%
same,%Inh,[19],0%
same,%Inh,[20]; [22],0%
COc1cc2ncnc(Nc3ccc4nc(-c5ccccc5)[nH]c4c3)c2cc1OC.Cl [GW282450],%Inh,[1],72%
same,%Inh,[2],0%
same,%Inh,[3]; [22],0%
same,%Inh,[4]; [22],33%
same,%Inh,[5]; [22],0%
same,%Inh,[6]; [22],0%
same,%Inh,[7],0%
same,%Inh,[8],5%
same,%Inh,[9],0%
same,%Inh,[10]; [22],11%
same,%Inh,[11],0%
same,%Inh,[12],0%
same,%Inh,[13]; [22],0%
same,%Inh,[14]; [22],0%
same,%Inh,[15]; [22],19%
same,%Inh,[16]; [22],8%
same,%Inh,[17],0%
same,%Inh,[18]; [22],9%
same,%Inh,[19],0%
same,%Inh,[20]; [22],3%
COc1ccc(C2=C(Nc3cccc(C(=O)O)c3)C(=O)NC2=O)cc1 [SB-390765],%Inh,[1],6%
same,%Inh,[2],26%
same,%Inh,[3]; [22],20%
same,%Inh,[4]; [22],10%
same,%Inh,[5]; [22],100%
same,%Inh,[6]; [22],0%
same,%Inh,[7],11%
same,%Inh,[8],28%
same,%Inh,[9],0%
same,%Inh,[10]; [22],11%
same,%Inh,[11],21%
same,%Inh,[12],52%
same,%Inh,[13]; [22],36%
same,%Inh,[14]; [22],15%
same,%Inh,[15]; [22],18%
same,%Inh,[16]; [22],12%
same,%Inh,[17],7%
same,%Inh,[18]; [22],9%
same,%Inh,[19],32%
same,%Inh,[20]; [22],2%
Cn1ccc2ncnc(Oc3cccc(C(=O)Nc4ccccc4)c3)c21,%Inh,[1],35%
same,%Inh,[2],0%
same,%Inh,[3]; [22],6%
same,%Inh,[4]; [22],7%
same,%Inh,[5]; [22],100%
same,%Inh,[6]; [22],0%
same,%Inh,[7],25%
same,%Inh,[8],0%
same,%Inh,[9],0%
same,%Inh,[10]; [22],2%
same,%Inh,[11],9%
same,%Inh,[12],0%
same,%Inh,[13]; [22],8%
same,%Inh,[14]; [22],0%
same,%Inh,[15]; [22],0%
same,%Inh,[16]; [22],11%
same,%Inh,[17],0%
same,%Inh,[18]; [22],0%
same,%Inh,[19],2%
same,%Inh,[20]; [22],15%
COc1cc(Nc2nccc(N3CCC(NC(=O)Nc4cc(C)ccc4C)C3)n2)cc(OC)c1OC (stereo not shown) [GSK1379762],%Inh,[1],78%
same,%Inh,[2],0%
same,%Inh,[3]; [22],0%
same,%Inh,[4]; [22],21%
same,%Inh,[5]; [22],20%
same,%Inh,[6]; [22],15%
same,%Inh,[7],0%
same,%Inh,[8],25%
same,%Inh,[9],22%
same,%Inh,[10]; [22],67%
same,%Inh,[11],6%
same,%Inh,[12],0%
same,%Inh,[13]; [22],54%
same,%Inh,[14]; [22],17%
same,%Inh,[15]; [22],16%
same,%Inh,[16]; [22],0%
same,%Inh,[17],0%
same,%Inh,[18]; [22],12%
same,%Inh,[19],0%
same,%Inh,[20]; [22],0%
COc1cccc(NC(=O)NC2CCN(c3ccnc(Nc4ccc(F)cc4)n3)C2)c1 (stereo not shown) [GSK1379721],%Inh,[1],63%
same,%Inh,[2],0%
same,%Inh,[3]; [22],0%
same,%Inh,[4]; [22],1%
same,%Inh,[5]; [22],0%
same,%Inh,[6]; [22],5%
same,%Inh,[7],25%
same,%Inh,[8],0%
same,%Inh,[9],0%
same,%Inh,[10]; [22],0%
same,%Inh,[11],0%
same,%Inh,[12],17%
same,%Inh,[13]; [22],32%
same,%Inh,[14]; [22],0%
same,%Inh,[15]; [22],5%
same,%Inh,[16]; [22],0%
same,%Inh,[17],0%
same,%Inh,[18]; [22],13%
same,%Inh,[19],2%
same,%Inh,[20]; [22],0%
O=C(O)COc1ncnc2cc(-c3ccc4[nH]ncc4c3)sc12,%Inh,[1],21%
same,%Inh,[2],0%
same,%Inh,[3]; [22],48%
same,%Inh,[4]; [22],0%
same,%Inh,[5]; [22],0%
same,%Inh,[6]; [22],0%
same,%Inh,[7],0%
same,%Inh,[8],2%
same,%Inh,[9],0%
same,%Inh,[10]; [22],97.3%
same,%Inh,[11],0%
same,%Inh,[12],39%
same,%Inh,[13]; [22],2%
same,%Inh,[14]; [22],53%
same,%Inh,[15]; [22],22%
same,%Inh,[16]; [22],13%
same,%Inh,[17],9%
same,%Inh,[18]; [22],4%
same,%Inh,[19],1%
same,%Inh,[20]; [22],0%
COC(=O)c1c(-c2ccccc2)c2cc(OC)ccc2c(=O)n1Cc1ccccc1,%Inh,[1],93.3%
same,%Inh,[2],31%
same,%Inh,[3]; [22],0%
same,%Inh,[4]; [22],0%
same,%Inh,[5]; [22],0%
same,%Inh,[6]; [22],0%
same,%Inh,[7],8%
same,%Inh,[8],9%
same,%Inh,[9],0%
same,%Inh,[10]; [22],11%
same,%Inh,[11],32%
same,%Inh,[12],0%
same,%Inh,[13]; [22],33%
same,%Inh,[14]; [22],0%
same,%Inh,[15]; [22],24%
same,%Inh,[16]; [22],0%
same,%Inh,[17],11%
same,%Inh,[18]; [22],12%
same,%Inh,[19],0%
same,%Inh,[20]; [22],0%
COc1ccc(Nc2nccc(-c3cccc(NC(=O)c4cc5cc(F)ccc5[nH]4)c3)n2)cc1 [GSK1229782],%Inh,[1],57%
same,%Inh,[2],5%
same,%Inh,[3]; [22],6%
same,%Inh,[4]; [22],46%
same,%Inh,[5]; [22],0%
same,%Inh,[6]; [22],12%
same,%Inh,[7],12%
same,%Inh,[8],0%
same,%Inh,[9],42%
same,%Inh,[10]; [22],19%
same,%Inh,[11],0%
same,%Inh,[12],33%
same,%Inh,[13]; [22],36%
same,%Inh,[14]; [22],0%
same,%Inh,[15]; [22],5%
same,%Inh,[16]; [22],38%
same,%Inh,[17],0%
same,%Inh,[18]; [22],21%
same,%Inh,[19],0%
same,%Inh,[20]; [22],0%
Cc1cc(N2Cc3ccccc3C2)nc(Nc2ccc(S(=O)(=O)N3CCOCC3)cc2)n1.Cl [GSK1669917],%Inh,[1],0%
same,%Inh,[2],29%
same,%Inh,[3]; [22],10%
same,%Inh,[4]; [22],4%
same,%Inh,[5]; [22],0%
same,%Inh,[6]; [22],16%
same,%Inh,[7],12%
same,%Inh,[8],0%
same,%Inh,[9],0%
same,%Inh,[10]; [22],0%
same,%Inh,[11],0%
same,%Inh,[12],0%
same,%Inh,[13]; [22],14%
same,%Inh,[14]; [22],0%
same,%Inh,[15]; [22],0%
same,%Inh,[16]; [22],0%
same,%Inh,[17],0%
same,%Inh,[18]; [22],2%
same,%Inh,[19],0%
same,%Inh,[20]; [22],0%

# Source: article PMC5540273 (PLoS ONE, 2017)
